In PubChem BioAssay:
Calls of active or inactive are those of the source. Unless noted, how the calls were made is not given here.

Columns and labels:
[1] = HepG2 liver cancer cell viability effects, profiling panel, resazurin fluorescence, 24 h, PK04 Diversity Set (AID 1172); conditions: higher = more signal; further: test concentration not given here
[2] = basal S. cerevisiae growth modulation, no modifier, primary screen, OD600, strain BY4716, 24 h, basal condition (AID 1173); conditions: OD600, 24 h, higher = more signal, called active from +8 up or from −8 down
[3] = MM1S myeloma cell viability, profiling panel, resazurin fluorescence, basal, 24 h, PK04 Diversity Set (AID 1174); conditions: higher = more signal, called active from +8 up or from −8 down;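 further: MM1S multiple myeloma cell line; test concentration not given here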
[4] = target: Dihydroorotate dehydrogenase (quinone), mitochondrial (Plasmodium falciparum (isolate 3D7)) (UniProt Q08210); assay: PfDHODH enzyme inhibitors, primary screen, biochemical, C-terminal His tag, absorbance 600 nm (AID 1175); conditions: DCIP absorbance 600 nm, higher = more signal, called active from +8 up or from −8 down;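 further: recombinant parasite enzyme with a five histidine tag at its C terminus; test concentration not given here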
[5] = P. aeruginosa biofilm formation inhibitors, primary screen, strain PAO1, LB-PBS medium, absorbance 600 nm (AID 1176); further: test concentration not given here; conditions: P. aeruginosa PAO1 growth/biofilm, A600, 12 h; higher = more signal
[6] = S. cerevisiae RM11-1a growth modifiers, primary screen, strain RM11-1a, OD600, basal, 24 h (AID 1177); conditions: OD600, 24 h, higher = more signal, called active from +8 up or from −8 down;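 further: cultures grown under basal conditions with no added stressor; test concentration not given here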
[7] = E. coli acrAB mutant growth effects, primary screen, E. coli filamentation inducers, strain DRC39, OD650, 24 h (AID 1178); conditions: higher = more signal, called active from +8 up or from −8 down;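 further: growth measured as culture turbidity by optical density at 650 nm; test concentration not given here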
[8] = E. coli acrAB mutant growth effects, primary screen, E. coli filamentation inducers, strain DRC39, OD650, 48 h (AID 1179);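 further: screen aims at cell division blockers that make cells filament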; conditions: E. coli DRC39 delta-acrAB growth, higher = more signal, called active from +8 up or from −8 down
[9] = RPMI8226 myeloma cell viability, profiling panel, resazurin fluorescence, basal, 24 h, PK04 Diversity Set (AID 1180); conditions: higher = more signal;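 further: RPMI8826 multiple myeloma cell line at 5000 cells per well; test concentration not given here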
[10] = target: E3 ubiquitin-protein ligase XIAP (Homo sapiens) (UniProt P98170); assay: XIAP binders, primary screen, biophysical, small-molecule microarray, fluorescence 635 nm (AID 1181); conditions: small-molecule microarray binding, higher = more signal;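 further: score merges 667 nm emission and signal to noise over triplicate slides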
Sequence of E3 ubiquitin-protein ligase XIAP (Homo sapiens) (P98170 whole entry, looked up): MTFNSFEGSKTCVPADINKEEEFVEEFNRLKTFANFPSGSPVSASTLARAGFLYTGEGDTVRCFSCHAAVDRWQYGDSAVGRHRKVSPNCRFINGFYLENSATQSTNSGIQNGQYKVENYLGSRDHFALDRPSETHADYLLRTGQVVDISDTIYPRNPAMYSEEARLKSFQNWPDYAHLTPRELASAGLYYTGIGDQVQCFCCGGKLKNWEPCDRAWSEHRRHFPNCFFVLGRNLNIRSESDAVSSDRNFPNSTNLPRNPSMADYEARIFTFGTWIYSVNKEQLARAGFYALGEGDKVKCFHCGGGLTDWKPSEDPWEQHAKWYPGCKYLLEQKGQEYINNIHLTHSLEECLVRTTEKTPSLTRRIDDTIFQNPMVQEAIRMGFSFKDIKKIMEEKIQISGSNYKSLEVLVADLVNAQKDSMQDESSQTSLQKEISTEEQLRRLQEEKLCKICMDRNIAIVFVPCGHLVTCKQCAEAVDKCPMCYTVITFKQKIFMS

Sequence of Dihydroorotate dehydrogenase (quinone), mitochondrial (Plasmodium falciparum (isolate 3D7)) (Q08210 whole entry, looked up): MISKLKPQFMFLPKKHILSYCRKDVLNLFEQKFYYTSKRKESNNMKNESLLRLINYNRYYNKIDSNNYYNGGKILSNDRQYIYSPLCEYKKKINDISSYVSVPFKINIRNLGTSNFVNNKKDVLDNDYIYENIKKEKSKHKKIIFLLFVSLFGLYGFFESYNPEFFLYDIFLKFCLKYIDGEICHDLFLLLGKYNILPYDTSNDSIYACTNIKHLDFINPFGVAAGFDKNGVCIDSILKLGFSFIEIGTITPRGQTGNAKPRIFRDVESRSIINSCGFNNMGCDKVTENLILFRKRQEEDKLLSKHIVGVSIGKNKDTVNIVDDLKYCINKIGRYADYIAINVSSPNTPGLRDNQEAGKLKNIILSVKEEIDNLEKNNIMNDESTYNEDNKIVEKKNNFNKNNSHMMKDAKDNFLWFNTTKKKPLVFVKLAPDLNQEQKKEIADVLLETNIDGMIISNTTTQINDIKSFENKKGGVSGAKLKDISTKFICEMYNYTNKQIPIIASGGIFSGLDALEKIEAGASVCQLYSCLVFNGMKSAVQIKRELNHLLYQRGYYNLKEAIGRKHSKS

Compound | z-score [1] | z-score [2] | z-score [3] | composite z-score [4] | z-score [5] | z-score [6] | z-score [7] | z-score [8] | z-score [9] | composite z-score [10]
COc1ccc(C#Cc2ccc3c(c2)[C@]2(C(=O)N3)[C@H](c3ccccc3OCCO)N3[C@H](c4ccccc4)[C@H](c4ccccc4)OC(=O)[C@H]3[C@@H]2C(=O)NC[C@H](O)c2ccccc2)cc1 | 0.328 | 2.05 (inactive) | -2.59 (inactive) | -17.2 (active) | 1.08 (inactive) | 2.25 (inactive) | 0.158 (inactive) | -0.438 (inactive) | -3.95 | 0.0655
COC(=O)[C@H](Cc1ccccc1)N1CC(C)(OC)O[C@@H](Cc2ccccc2)[C@H]1/C=C/C1CC1 (stereo not given in full) | 0.0905 | -0.968 (inactive) | -0.32 (inactive) | 0.512 (inactive) | -0.532 (inactive) | 0.815 (inactive) | -0.311 (inactive) | 0.215 (inactive) | -0.249 | 0.0583
CCOC(=O)C1=CC[C@@H](c2ccccc2)N(S(=O)(=O)c2ccc(C)cc2)[C@@H]1C#N | 0.794 | -1.95 (inactive) | -1.43 (inactive) | -1.21 (inactive) | -0.088 (inactive) | 0.455 (inactive) | -0.337 (inactive) | 0.831 (inactive) | -1.57 | -0.207
CCCC[C@@H](O)C1=C(C)Cn2c(=O)n(-c3ccccc3)c(=O)n2[C@H]1CO | -0.256 | -1.82 (inactive) | -0.0268 (inactive) | -1.06 (inactive) | 0.413 (inactive) | -1.88 (inactive) | 0.514 (inactive) | 0.715 (inactive) | -0.0486 | -0.249
O=C1O[C@H](c2ccccc2)[C@H](c2ccccc2)N2[C@H]1[C@@H](C(=O)N1CCN(c3ncccn3)CC1)[C@]1(C(=O)Nc3ccc(C#CC4(O)CCCCCC4)cc31)[C@H]2c1ccc(O)cc1 | 0.596 | -0.436 (inactive) | 0.776 (inactive) | 0.0991 (inactive) | 1.05 (inactive) | 1.82 (inactive) | 0.851 (inactive) | 1.31 (inactive) | 0.995 | -0.0663
CCCN1C(=O)[C@@]2(c3ccc([N+](=O)[O-])cc3)CC(=O)N(C3CCCCC3)[C@@H]2c2ccc(CO)cc21 | -0.225 | 1.88 (inactive) | -0.674 (inactive) | -24.3 (active) | 0.944 (inactive) | 1.89 (inactive) | 0.197 (inactive) | -1.27 (inactive) | -0.606 | -0.0773
CC(C)(C)OC(=O)CC[C@@]1(C(N)=O)N=C(c2ccc(OCCCO)cc2)O[C@@H]1c1ccccc1CN=[N+]=[N-] | 0.372 | -0.0901 (inactive) | -0.599 (inactive) | -1 (inactive) | 0.122 (inactive) | 0.0861 (inactive) | -0.0622 (inactive) | 0.131 (inactive) | -0.17 | 0.119
C=CC[C@H](O)c1ccc(O)c(F)c1 | -0.632 | -2.36 (inactive) | -0.711 (inactive) | -0.0056 (inactive) | 0.131 (inactive) | -0.498 (inactive) | 0.117 (inactive) | 0.0282 (inactive) | -0.0926 | -0.0088
COC(=O)c1c2oc(c1C(=O)OC)C(=O)N[C@H](Cc1ccccc1)Cn1cc(nn1)C1(CCCCC1)NC(=O)N[C@H](CO)CC2 | 0.483 | -2.6 (inactive) | 0.247 (inactive) | -0.174 (inactive) | 0.772 (inactive) | 0.0801 (inactive) | -0.051 (inactive) | 0.565 (inactive) | 0.245 | -0.113
C=CCC(OC(C)=O)[C@@H]1[C@@H](N(Cc2ccc(-c3ccccc3)cc2)C(=O)Cc2ccc(OC)cc2)c2cc(OCCCO)ccc2N1C(=O)Cc1ccc(OC)cc1 (stereo not given in full) | -0.626 | 0.118 (inactive) | -0.622 (inactive) | -0.0632 (inactive) | 0.186 (inactive) | -0.565 (inactive) | -0.105 (inactive) | -0.403 (inactive) | -0.357 | -0.185
C=C(CCCC)C(=O)CC[C@@H](OC(C)=O)c1ccc(OCCO)cc1 | -0.603 | -2 (inactive) | -0.953 (inactive) | -1.78 (inactive) | 1.07 (inactive) | 0.662 (inactive) | 0.227 (inactive) | 0.189 (inactive) | -0.894 | -0.074
C=CCC(OC(C)=O)[C@@H]1[C@@H](N(Cc2ccc(-c3ccccc3)cc2)C(=O)Cc2ccc(OC)cc2)c2cc(OCCCO)ccc2N1C(=O)c1ccc2ccccc2c1 (stereo not given in full) | -0.555 | -0.562 (inactive) | -0.536 (inactive) | -0.804 (inactive) | 0.0914 (inactive) | -1.21 (inactive) | 0.174 (inactive) | -0.339 (inactive) | 0.186 | 0.202
Cc1ccc(S[C@]2(C(=O)NCCN3CCOCC3)CC(=O)N(C(C)C)[C@@H]2c2ccc(CO)cc2I)cc1 | 0.124 | -3.26 (inactive) | -2.29 (inactive) | -2.11 (inactive) | 0.553 (inactive) | -2.93 (inactive) | 1.16 (inactive) | 1.65 (inactive) | -1.83 | -0.0304
COC(=O)C(CC#Cc1ccc2c(c1)[C@]1(C(=O)N2)[C@H](c2ccccc2OCCO)N2[C@H](c3ccccc3)[C@H](c3ccccc3)OC(=O)[C@H]2[C@@H]1C(=O)N1CCN(c2ncccn2)CC1)C(=O)OC | -0.0452 | 2.09 (inactive) | -0.935 (inactive) | -16.6 (active) | 2.29 (inactive) | 3.65 (inactive) | 0.236 (inactive) | -0.11 (inactive) | -4.73 | 0.306
COCCOC(=O)N1C(=O)[C@@]2(c3cc(C#CCCO)ccc31)[C@H](c1ccc(O)cc1)N1[C@H](c3ccccc3)[C@H](c3ccccc3)OC(=O)[C@H]1[C@@H]2C(=O)NC[C@H](O)c1ccccc1 | 1.63 | 0.597 (inactive) | 0.763 (inactive) | 0.612 (inactive) | 1.66 (inactive) | 1.06 (inactive) | 1.04 (inactive) | 1.67 (inactive) | 1.2 | 0.0256
CCCNC(=O)[C@@]1(Sc2ccc(C)cc2)CC(=O)N(Cc2cc(C(F)(F)F)cc(C(F)(F)F)c2)[C@@H]1c1ccc(CO)cc1 | -0.258 | -0.265 (inactive) | 0.905 (inactive) | -0.756 (inactive) | 0.366 (inactive) | -0.977 (inactive) | 0.484 (inactive) | -0.0429 (inactive) | 0.18 | -0.127
COC(=O)C(CC#Cc1ccc2c(c1)[C@]1(C(=O)N2)[C@H](C(N)=O)[C@H]2C(=O)O[C@H](c3ccccc3)[C@H](c3ccccc3)N2[C@@H]1c1ccccc1OCCO)C(=O)OC | -2.07 | 0.289 (inactive) | -9.27 (active) | 1.53 (inactive) | 2.35 (inactive) | 2.62 (inactive) | 0.0025 (inactive) | 0.957 (inactive) | -7.44 | 0.0289
C=CCNC(=O)[C@@H]1[C@H]2C(=O)O[C@H](c3ccccc3)[C@H](c3ccccc3)N2[C@H](c2ccc(OCCO)cc2)[C@@]12C(=O)Nc1ccc(C#CCNC(N)=O)cc12 | -0.0448 | 1.23 (inactive) | -0.286 (inactive) | -0.157 (inactive) | 1.18 (inactive) | 1.06 (inactive) | 0.0047 (inactive) | -0.568 (inactive) | 0.671 | 0.129
CC(CO)N1C(=O)[C@@H]2[C@H]3C(=O)OCC=C[C@H]3OC23C=CCN(c2ccc4ccccc4c2)C(=O)[C@@H]13 (stereo not given in full) | 0.984 | -0.0392 (inactive) | 0.224 (inactive) | 0.0007 (inactive) | -0.0432 (inactive) | -0.405 (inactive) | -0.398 (inactive) | -0.534 (inactive) | 0.492 | -0.138
C=C(C)C1CN([C@H](CO)c2ccccc2)C(=O)/C1=C\c1ccccc1 (stereo not given in full) | -0.607 | -5.73 (inactive) | 0.44 (inactive) | -2.88 (inactive) | -0.234 (inactive) | 0.119 (inactive) | 0.408 (inactive) | -0.719 (inactive) | 0.064 | 0.126
COC(=O)Cn1c(C(=O)N(C)C)cc2c1C[C@H]1CN(C(=O)c3ccccc3)[C@@](Cc3ccccc3)(C(=O)OC)[C@@H]21 | 0.971 | 0.282 (inactive) | 0.52 (inactive) | -0.777 (inactive) | -0.747 (inactive) | -0.161 (inactive) | 0.304 (inactive) | -1.15 (inactive) | 1.09 | 0.343
C=CCNC(=O)[C@H]1[C@@H]2C(=O)O[C@@H](c3ccccc3)[C@@H](c3ccccc3)N2[C@@H](c2ccc(OCCO)cc2)[C@]12C(=O)Nc1ccc(C#Cc3ccc(OC)cc3)cc12 | -1.06 | 2.32 (inactive) | -0.512 (inactive) | -2.27 (inactive) | 2.18 (inactive) | 3.66 (inactive) | -0.672 (inactive) | -0.995 (inactive) | -1.29 | 1.29
CC(C)C[C@@H]1NC(=O)[C@@H]2C[C@H](C(=O)NCCCCCNC(=O)CS)[C@H](c3ccc(O)cc3)N2C1=O | 0.432 | -1.44 (inactive) | 0.974 (inactive) | -0.24 (inactive) | 2.91 (inactive) | -1.38 (inactive) | -0.692 (inactive) | -0.539 (inactive) | 0.718 | 0.302
